In PubChem BioAssay (NCI) one finds growth data, which are given here for 40 compounds.

Compounds without any hit were thinned out: in the full panel of roughly 83,000, 20% have a hit.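 96-well plates, one dose, 48 hours. Percent growth reported; active if below 10.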 Unmarked numbers belong to inactive results. The source made the active and inactive calls.

The test relates to MDA-MB-468 breast. Put plainly: NCI-60 one-dose screen, 48 h (100 = growth as untreated, 0 = no growth, -100 = all killed). To be noted: 10 µM unless noted.
`C[C@]12CC[C@@H]3c4ccc(O)cc4CC[C@H]3[C@@H]1C[C@H](O)[C@@H]2O`: the growth was 87.1%.

`O=C(NCc1ccco1)Nc1c(Cl)cc(Cl)cc1Cl`: the growth is 87.8%.

On to `COc1ccc(Cc2cnc(NC(=O)c3ccc4c(c3)OCCO4)s2)cc1`, for which the growth is 19.1%.

Turning to `Cc1ccc(Cc2cnc(NC(=O)/C(C#N)=C/c3ccc(-c4ccc(Cl)cc4)o3)s2)cc1`, the growth is 83.1%.

In the case of `Cc1ccc(-c2onc3c(=O)[nH]nc(-c4ccccc4)c23)cc1`, the growth was 29.5%.

`Cc1nn(-c2cc(=O)[nH]c3ccccc23)c(N)c1C#N`: the growth is 110%.

As for `O=C(CCCCCCCn1cc(-c2cccnc2)nn1)Nc1ccccc1-c1ccccc1`, the growth is 48.2%.

Turning to `COc1ccc(-c2cc(C(=O)N=Nc3c(O)[nH]c4ccc(Br)cc34)no2)cc1`, the growth was 103%.

As for `CCCOC(=O)c1nc(N(CC2CCCCC2)C(=O)NC)sc1/N=C/c1ccccc1`, the growth was -18.8% (active).

With `CS(=O)(=O)Nc1cc(-c2ccc3ncnc(Nc4cccc(Cl)c4)c3c2)cnc1Cl`, the growth is -55.7% (active).

Consider `CC(C)(C)c1ccc(S(=O)(=O)O)s1`, for which the growth is 109%.

Take `Cc1ccc2c(c1)=C/C(=C\c1cc(-c3ccccc3)[nH]c1O)C(=O)N=2`: the growth is 8.74% (active).

With `COc1ncc(-c2ccc3nccc(C#CCN4CCN(S(C)(=O)=O)CC4)c3c2)cc1NS(=O)(=O)c1ccc(F)cc1F`, the growth was -67% (active).

Take `CN1C(=O)C(=Cc2coc3ccc(Br)cc3c2=O)C(=O)N(C)C1=O`: the growth was 102%.

For the compound `CC(C)=NNc1ccc([N+](=O)[O-])cc1[N+](=O)[O-]`, the growth was 96%.

Consider `O=C(Nc1ncc(Cc2cc(C(F)(F)F)ccc2Cl)s1)c1cccs1`, for which the growth was -0.706% (active).

For `O=C1/C(=C/c2cccc3cnccc23)Cc2cc(F)ccc21`, the growth was 65.2%.

Regarding `CCOC(=O)c1ccc2c(c1)c1c(C)c3cccnc3c(C)c1n2C`, the growth was 64.4%.

`CCOC(=O)/C=C/C(=O)[C@H](CC(C)C)NC(=O)[C@H](Cc1ccccc1)NC(=O)OCc1ccccc1`: the growth is -21.5% (active).

For the compound `COc1ccc(C(=O)c2cc(C)c(OC)c(C)c2)c(OC)c1N(C(=O)CCl)C(=O)CCl`, the growth is 3.62% (active).

Consider `N#Cc1c(N)nc(Cl)c(C#N)c1C(=O)c1ccccc1`, for which the growth is -6.56% (active).

For the compound `CCOC(=O)CC1CSC(N/N=C/c2ccc(-n3cccn3)cc2)=N1` (stereo not given), the growth is 95.3%.

`CCCCCCN(CCCCCC)CCCNc1nccc2ccccc12`: the growth was -6.34% (active).

Turning to `CCc1ccccc1NC(=O)c1sc2nc3c(cc2c1N)C(=O)CCC3`, the growth is 43.3%.

With `Cc1csc(Nc2nc(-c3ccc(Cl)cc3)nc(C(Cl)(Cl)Cl)n2)n1`, the growth is 9.54% (active).

For the compound `NC(=O)c1ccc[n+]([C@@H]2O[C@H](COP(=O)([O-])OP(=O)(O)OC[C@H]3O[C@@H](n4cnc5c(N)ncnc54)[C@H](O)[C@@H]3O)[C@@H](O)[C@H]2O)c1`, the growth was 122%.

For `CCN1C(=O)N(CC)C2C1NN=c1s/c(=C\c3ccc(F)cc3)c(=O)n12` (stereo not given), the growth is 11.9%.

Consider `CC(C)(C)n1cc(-c2ccnc(NCCNS(=O)(=O)c3ccc(C(F)(F)F)cc3)c2)c(-c2cccc(O)c2)n1`, for which the growth is 36.8%.

For `NC(N)=N/N=C/c1cccc(Br)c1`, the growth is 87%.

Turning to `COc1cc(C(=O)c2cc(C(C)=O)c3c(C)cccn23)cc(OC)c1OC`, the growth is 81.8%.

Turning to `CCOC(=O)c1c2c(n3ccc(C)cc13)C(=O)c1ccccc1C2=O`, the growth is 102%.

For `O=C(Nc1cccc2cccnc12)c1cc(C(=O)c2ccc(Cl)cc2)n2ccc(-c3ccncc3)cc12`, the growth was 108%.

In the case of `Nc1c(-c2nc3ccccc3c(=O)[nH]2)nnn1-c1ccc(Cl)cc1`, the growth was 105%.

As to `COc1cc(C(=O)Nc2ccc(-c3nc4ccccc4[nH]3)cc2)cc(OC)c1OC`, the growth was 6.62% (active).

In the case of `Cc1nn(-c2ccccc2)c2nc(Cl)c(/C=C/C(=O)c3ccccc3)c(-c3ccccc3)c12`, the growth is 105%.

Take `COc1ccc(/C=C(/C)c2ccc3ccc(OC)cc3[o+]2)c(O)c1`: the growth was 67.7%.

On to `COc1ccc(-c2nc3ccccn3c2-c2nc3ccc(Cl)cc3[nH]2)cc1`, for which the growth was 77.7%.

On to `CCOC(=O)C(=Cc1ccc(Br)cc1)C(=O)OCC`, for which the growth was -73.3% (active).

On to `N/C(=N\c1nc2ccccc2s1)NC(=O)Nc1cccc(Cl)c1`, for which the growth was 35.5%.

As for `COc1cnc2c(c1)C(=O)c1c-2n(CCCN2CCC(N)CC2)c(=O)c2cc([N+](=O)[O-])ccc12`, the growth was 74%.
